From PubChem BioAssay (NCI) come the findings set out here.

This is part of a sample that, as a whole, favours compounds with a hit. Of some 83,000 tested, about 20% had one in any assay.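 The test compound was applied at a single concentration to cells in 96-well plates for 48 hours, and percent growth was recorded.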 The source made the active and inactive calls. How the source made its calls: active means growth percent below 10; inactive means the rest.

The subject of this assay is RXF 393 renal. In words: NCI-60 one-dose screen, 48 h (100 = growth as untreated, 0 = no growth, -100 = all killed). The conditions noted are these: 10 µM unless noted.
As for `C=CC1=C[C@@H]2[C@@H]3O[C@]4(CC[C@H](O4)[C@@H](C)C[C@@H](O)C3=O)C[C@H](O)C3=NCC[C@@]32CC1`, the growth was -67.3% (active).
As to `Cc1cc(-c2nc3cc(F)ccc3[se]2)cc(F)c1N`, the growth is 120% (inactive).
With `CN1CC(=O)N(O)C1(C)c1cccnc1` (stereo not given), the growth is 106% (inactive).
Next, `O=C(Nc1ccncc1F)c1cn(CC2CC2)c2ccccc12`: 103% (inactive); `COc1cccc2c1c(C(=O)C(=O)Nc1cc(C)no1)cn2Cc1ccc(F)cc1`: 77.4% (inactive).
As for `CC(C)OC(=O)[C@H](C)NP(=O)(Oc1ccccc1)C1CCCN(O)C1=O` (stereo not given in full), the growth is 57.2% (inactive).
Regarding `CC[C@@H]1[C@@H](C)O[C@@](O)([C@@H](C)[C@H](O)[C@H](C)[C@H]2OC(=O)/C=C/C=C/[C@H](C)[C@@H]([C@@H](C)[C@@H](O)[C@H](C)[C@@]3(O)C[C@@H](O[C@H]4C[C@@H](O)[C@H](O)C(C)O4)[C@H](CC)[C@@H](C)O3)OC(=O)/C=C/C=C/[C@@H]2C)C[C@H]1O[C@@H]1C[C@@H](O)[C@H](O)C(C)O1` (stereo not given in full), the growth was -96.7% (active).
Take `CCOc1ccc(/C=C/[N+](=O)[O-])cc1`: the growth was 16.9% (inactive).
Next, `O=C1C2C(C(=O)[N]1[Hg][c]1ccccc1)C1(Cl)C(Cl)=C(Cl)C2(Cl)C1(Cl)Cl` (stereo not given): -98.6% (active); `COC(=O)[C@@H](C)C[C@H](Cc1ccc2ccccc2c1)NC(=O)c1csc([C@@H](C[C@H](C(C)C)N(C)C(=O)[C@@H](NC(=O)[C@H]2CCCCN2C)C(C)C)OC(C)=O)n1`: 49.1% (inactive).
